CYP2C19 activ: cytochrome P450 2C19 (human) activation; recombinant CYP2C19, luciferin-H EGE luminescence; hits give high values; 0 = fully inhibited enzyme, 1 = untreated enzyme; activation factor at 5 µM; P33261; 96,000 tested, under 10 active;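 active = activation factor of at least 2 at 5 µM in the primary screen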;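 also: 0 = wells with 2.5 mM tranylcypromine and 1 = vehicle-only wells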
CYP2C19 inhib: inhibitors of human CYP2C19; inhibition, % at 5 µM; actives 21% (n = 96,000); P33261; AID 778; CYP2C19 Supersomes, luciferin-H EGE luminescence, 30 min;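 active = CYP2C19 inhibition above a set limit at 5 µM in the primary screen, cut at about 50% in these data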;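 also: plate controls were negative control wells for no effect and 2.5 mM tranylcypromine positive control for full effect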
sEH inh: soluble epoxide hydrolase (human) inhibition; P34913; recombinant human sEH enzymatic activity assay; inhibition, % at 2 µM; actives 0.34% (n = 91,000); AID 707; in the data active = inhibition above about 80%
CYP2C9 activ: increases human cytochrome P450 2C9 activity | P11712 | recombinant CYP2C9, luciferin-H conversion, luminescence; hits give high values; factor 1 = untreated enzyme, 0 = blocked | activation factor at 5 µM | actives 1.4% (n = 96,000);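 active = activation factor of 2 or more for CYP2C9 at a 5 µM dose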;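 also: 0 = sulfaphenazole-blocked wells and 1 = vehicle-only wells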
Target sequence (P11712 whole entry, looked up): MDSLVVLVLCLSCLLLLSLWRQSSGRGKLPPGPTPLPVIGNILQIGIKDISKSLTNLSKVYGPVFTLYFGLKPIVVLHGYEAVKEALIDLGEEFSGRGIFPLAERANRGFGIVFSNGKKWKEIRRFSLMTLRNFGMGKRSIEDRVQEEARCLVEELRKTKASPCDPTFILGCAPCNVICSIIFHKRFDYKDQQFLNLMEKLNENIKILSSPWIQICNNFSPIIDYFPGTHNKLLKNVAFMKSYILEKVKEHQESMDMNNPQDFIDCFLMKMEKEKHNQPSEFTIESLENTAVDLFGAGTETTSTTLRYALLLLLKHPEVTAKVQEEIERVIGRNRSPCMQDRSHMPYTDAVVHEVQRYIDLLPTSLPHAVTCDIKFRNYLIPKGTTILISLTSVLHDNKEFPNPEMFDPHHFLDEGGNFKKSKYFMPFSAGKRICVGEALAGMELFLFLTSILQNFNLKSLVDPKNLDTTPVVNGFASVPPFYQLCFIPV
sEH activator: soluble epoxide hydrolase (human) activation; activation, % at 2 µM; actives 0.04% (n = 91,000); P34913; purified human sEH enzymatic activity, activator screen; in the data active = activation above about 37%
CYP2C9 inh: human CYP2C9 inhibition; inhibition, % at 5 µM; actives 20% (n = 96,000); CYP2C9 Supersomes, luciferin-H conversion, luminescence; P11712;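 active = blocking of liver enzyme CYP2C9 beyond about 50% at 5 µM, limit read from the data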
The depositor's hits bear a star. This is a sample that favours compounds with a hit; in the whole collection about 27% have one here.

For Cc1cc(=O)[nH]c(SCC(=O)c2ccccc2)c1C#N the results were CYP2C19 activ 0.5, CYP2C19 inhib 46, CYP2C9 activ 0.1 and CYP2C9 inh 85*.
O=C(Cc1c(C(=O)O)[nH]c2ccccc12)NCCN1CCN(c2ccccc2F)CC1 was read as CYP2C19 activ 1, CYP2C19 inhib 4, CYP2C9 activ 0.9 and CYP2C9 inh 8.
Screening Cc1ccc(/C=C/C(=O)c2cc(Br)ccc2OC(=O)c2ccco2)cc1 returned CYP2C19 activ 0.2, CYP2C19 inhib 83*, sEH inh -17, CYP2C9 activ 0.2, sEH activator 20 and CYP2C9 inh 76*.
`O=C(CN1CCN(S(=O)(=O)c2ccc(Br)cc2)CC1)Nc1ccc2c(c1)OCO2` gave CYP2C19 activ 0.2, CYP2C19 inhib 81*, sEH inh 14, CYP2C9 activ 0.4, sEH activator -14 and CYP2C9 inh 63*.
`Cn1c(=O)c2c(nc(CN3CCN(C(=O)c4ccco4)CC3)n2Cc2ccccc2F)n(C)c1=O` gave CYP2C19 activ 1, CYP2C19 inhib 2, sEH inh -1, CYP2C9 activ 0.9, sEH activator 5 and CYP2C9 inh 8.
For COC(=O)c1ccccc1NC(NC(=O)c1ccco1)C(=O)c1ccccc1 (stereo unspecified) the results were CYP2C19 activ 1.1, CYP2C19 inhib -10, CYP2C9 activ 0.9 and CYP2C9 inh 7.
CC(C)NC(=O)Cn1cc(C#N)c2cc(Br)ccc21 was read as CYP2C19 activ 0.3, CYP2C19 inhib 73*, sEH inh 7, CYP2C9 activ 0.7, sEH activator -6 and CYP2C9 inh 32.
`COc1ccccc1-n1c(SCC(=O)N2CCOCC2)nc(O)c(Cc2ccccc2)c1=O` gave CYP2C19 activ 1.2, CYP2C19 inhib -18, sEH inh -12, CYP2C9 activ 1.2, sEH activator 14 and CYP2C9 inh -18.
Screening O=C(CN1CCCCC1)Nc1cc(Cl)ccc1Cl returned CYP2C19 activ 0.4, CYP2C19 inhib 63*, sEH inh 3, CYP2C9 activ 2.2*, sEH activator -5 and CYP2C9 inh -118.
Screening COCCCN(C(=O)Nc1ccccc1)C(C)c1ccncc1 (stereo unspecified) returned CYP2C19 activ 0.2, CYP2C19 inhib 77*, sEH inh -17, CYP2C9 activ 0.4, sEH activator 16 and CYP2C9 inh 60*.
For Cc1nnc(SC(=O)N2c3ccccc3Sc3ccccc32)s1 the results were CYP2C19 activ 0.8, CYP2C19 inhib 17, CYP2C9 activ 0.8 and CYP2C9 inh 20.
Screening CCc1nnc(SCC(=O)Nc2ccc3c(c2)OCO3)o1 returned CYP2C19 activ 0.3, CYP2C19 inhib 72*, sEH inh 0, CYP2C9 activ 0.6, sEH activator 2 and CYP2C9 inh 45.
For CNS(=O)(=O)c1cnccc1N1CCN(c2cccc(C(F)(F)F)c2)CC1 the results were CYP2C19 activ 0.2, CYP2C19 inhib 77*, sEH inh 1, CYP2C9 activ 0.5, sEH activator 0 and CYP2C9 inh 47.
For CCc1ccc(C(=O)COC(=O)c2cnccn2)cc1 the results were CYP2C19 activ 1.2, CYP2C19 inhib -16, sEH inh -8, CYP2C9 activ 1.2, sEH activator 10 and CYP2C9 inh -22.
COC(=O)c1ccc(CSc2ccc3nnc(-c4ccccn4)n3n2)o1 was read as CYP2C19 activ 0.8, CYP2C19 inhib 20, sEH inh -2, CYP2C9 activ 0.8, sEH activator 1 and CYP2C9 inh 21.
For COc1ccc(OC)c(NC(=O)c2nnn(Cc3ccccc3C)c2N)c1 the results were CYP2C19 activ 0.8, CYP2C19 inhib 16, sEH inh 9, CYP2C9 activ 2.1*, sEH activator -6 and CYP2C9 inh -115.
Screening Cc1ccc2sc(-c3ccc(NC(=O)c4cc(-n5cnnc5)ccc4Cl)cc3)nc2c1 returned CYP2C19 activ 0.7, CYP2C19 inhib 29, sEH inh 13, CYP2C9 activ 0.9, sEH activator -13 and CYP2C9 inh 14.
For CCOc1ccccc1C(=O)NC1CC2CCCC(C1)N2C1CC1 (stereo unspecified) the results were CYP2C19 activ 0.8, CYP2C19 inhib 22, sEH inh 4, CYP2C9 activ 0.3, sEH activator -3 and CYP2C9 inh 69*.
Cc1cnc(C(=O)Nc2cccc3cccnc23)cn1 was read as CYP2C19 activ 1.2, CYP2C19 inhib -17, sEH inh -2, CYP2C9 activ 1.3, sEH activator 4 and CYP2C9 inh -27.
CCCCN1Cc2cc(C(=O)c3cc(F)ccc3O)cnc2NC1=O was read as CYP2C19 activ 0.8, CYP2C19 inhib 23, sEH inh 1, CYP2C9 activ 0.6, sEH activator -2 and CYP2C9 inh 38.
For CCOC(=O)N1CCN(C(=O)CCSCCc2ccncc2)CC1 the results were CYP2C19 activ 0.4, CYP2C19 inhib 63*, sEH inh -6, CYP2C9 activ 0.7, sEH activator 6 and CYP2C9 inh 32.
`Cc1nn(-c2ccc(F)cc2)c2sc(C(=O)N3CCCCCC3)cc12` gave CYP2C19 activ 0.3, CYP2C19 inhib 68*, sEH inh -12, CYP2C9 activ 0.3, sEH activator 10 and CYP2C9 inh 68*.
For CCOC(=O)CC(=O)CSc1nc(C)cc(C)c1C#N the results were CYP2C19 activ 0.3, CYP2C19 inhib 70*, sEH inh 0, CYP2C9 activ 0.7, sEH activator 4 and CYP2C9 inh 34.
`Clc1ccc(-c2nc3ncccn3c2Nc2ccc3c(c2)OCO3)cc1` gave CYP2C19 activ 1, CYP2C19 inhib 3, sEH inh 3, CYP2C9 activ 1.1, sEH activator -3 and CYP2C9 inh -6.
For COc1ccc(C(=O)Oc2c(CN3CCOCC3)cc(Cl)c3cccnc23)cc1 the results were CYP2C19 activ 0.9, CYP2C19 inhib 12, sEH inh -5, CYP2C9 activ 0.7, sEH activator 3 and CYP2C9 inh 34.
O=C(Nc1nnc(-c2cccs2)o1)c1cccc(C(F)(F)F)c1 was read as CYP2C19 activ 0.9, CYP2C19 inhib 10, CYP2C9 activ 0.4 and CYP2C9 inh 59*.
For CC1CCC(C(=O)NC(C(=O)NCCN2CCC(C)CC2)C(C)C)CC1 (stereo unspecified) the results were CYP2C19 activ 1.1, CYP2C19 inhib -7, sEH inh -11, CYP2C9 activ 1, sEH activator 12 and CYP2C9 inh 2.
Screening CCOC(=O)c1ccc2nc(C)c3c(c2c1)OC(C)C3 (stereo unspecified) returned CYP2C19 activ 0.9, CYP2C19 inhib 13, sEH inh -7, CYP2C9 activ 0.9, sEH activator 6 and CYP2C9 inh 12.
For O=C(CCCn1c(=S)[nH]c2ccc(Br)cc2c1=O)NCC1CCCO1 (stereo unspecified) the results were CYP2C19 activ 0.9, CYP2C19 inhib 14, sEH inh 13, CYP2C9 activ 1.4, sEH activator -13 and CYP2C9 inh -38.

Bioassay records deposited in PubChem BioAssay by several laboratories.
